Rows were chosen to be rich in hits. Some 3% of all compounds tested hit in one or more screens of this group.
Peg3 prom inh: Peg3 promoter-driven luciferase inhibitors, primary screen, cell-based, HeLa, luciferase luminescence. inhibition, % at 20 µM. HeLa PEG-Prom luciferase reporter, overnight. AID 588405, 2011. 1.7% of 360,000 active;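 active means inhibition of at least 50% at 20 µM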
KKLEB cytotox: cytotoxicity in KKLEB CF airway cells, primary screen, cytotoxicity control for CF NF-kB inhibitor project, cell-based, uHTS, fluorescence assay plates; KKLEB CF airway cells viability, ATPlite luminescence, overnight; active compounds read low; cells stimulated with P. aeruginosa culture filtrate; activity change (cytotoxicity), % at 5 µM; 0.36% of 360,000 active; AID 602141, 2011;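 active means corrected activity change at or below -50% at 5 µM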
HIF-2a block: HIF-2a reporter inhibitors, primary screen, luminescence, 786-0 RCC cells; 786-0 RCC cells HIF-2a reporter, luciferase luminescence, overnight; inhibition, % at 18.8 µM; 0.72% of 360,000 active;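 active means inhibition of the luminescence signal of 40% or more relative to plate controls, in a single-dose primary screen at 18.75 µM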
LMP1 NFkB inh: EBV LMP1-driven NF-kappaB luciferase reporter inhibitors, primary screen, cell-based, luminescence, single point. 0.69% of 350,000 active. LMP1-induced NF-kappaB luciferase reporter cells. inhibition, % at 12.5 µM; in the data active means inhibition above about 41%;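 further: 0% = neutral control wells and 100% = reference inhibitor control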
MITF TRPM1 inh: inhibitors of MITF-dependent TRPM1 promoter reporter, primary screen, cell-based, SK-MEL-5, single point, luciferase. SK-MEL-5 TRPM1 promoter luciferase, 24 h. 0.83% of 330,000 active. AID 488899, 2010. inhibition, % at 12.5 µM;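 active means mean inhibition across replicates of 60% or more, whatever share of single replicates reaches that level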
CF NFkB inh: inhibitors of PAF-induced NF-kB signaling, primary screen, cell-based, GFP fluorescence, uHTS | 0.86% of 360,000 active | KKLEB NF-kB-GFP reporter, GFP fluorescence overnight | inhibition, % at 5 µM;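 active means at least 50% inhibition at 5 µM, scaled per plate between neutral and stimulator controls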;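 further: PAF is a Pseudomonas aeruginosa culture filtrate used as stimulus; plate controls were PAF-stimulated DMSO wells for no effect and unstimulated DMSO wells for full effect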
Mdm2 MdmX conf: retested Mdm2-MdmX interaction blockers, confirmation, cell-based, luminescence, single concentration, set 2. shares compounds with HIF-2a block. inhibition, % at 8 µM. SaOS-2 split-luciferase Mdm2/MdmX complementation. AID 504601, 2011. 99% of 740 active;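 active means mean inhibition of the luminescence signal across two replicates at or above 26 percent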
HIF-2a inh conf: HIF-2a reporter inhibitor retest, confirmation, luminescence, 786-0 RCC cells. shares compounds with HIF-2a block. HIF-2a luciferase reporter luminescence, overnight. inhibition, % at 18.8 µM. 56% of 1,800 active;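 active means mean inhibition across four replicates of at least 40 percent at the single tested concentration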
HIF-1a counter: HIF-1a luciferase reporter signal reduction – MiaPaCa-2 cells, single concentration, counter-screen for HIF-2a inhibitor project, confirmation. shares compounds with HIF-2a block. MiaPaCa-2 HIF-1a luciferase reporter, desferoxamine, overnight. inhibition, % at 18.8 µM. 72% of 1,800 active. AID 651589, 2012;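 active means mean inhibition of the reporter signal across four replicates at the single tested dose of 50% or more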
Active calls of the source: *; nt = no result given.

SMILES	Peg3 prom inh	KKLEB cytotox	HIF-2a block	LMP1 NFkB inh	MITF TRPM1 inh	CF NFkB inh	HIF-2a inh conf	HIF-1a counter	others
O=C(NCc1ccccc1)c1cc(C2CCCN(C(=O)C3CCCCC3)C2)on1 (configuration not stated)	11.0	-6.3	16.6	nt	nt	-17.7	nt	nt
Cc1cccc(C(O)c2ncc(-c3ccc(F)cc3)[nH]2)c1C (configuration not stated)	17.9	8.6	18.1	nt	nt	-22.4	nt	nt
CN(C)CCNc1nc(Oc2cccc(F)c2)c2sccc2n1	-3.7	-9.5	-3.8	nt	nt	-2.3	nt	nt
Cc1nc(SCc2cccc(C(=O)O)c2)nc2c1CCCC2	-48.1	-0.2	86.1*	2.9	27.6	-2.0	83.5*	25.3
CC(C)(CNC(=O)c1cccc(S(=O)(=O)Nc2ccc(SC(F)F)cc2)c1)N1CCOCC1	17.3	2.7	4.4	3.3	2.0	1.4	nt	nt
O=C(CCN1C(=O)/C(=C/c2ccccc2)SC1=S)N1CCCCCC1	105.4*	-5.1	66.6*	2.9	24.6	30.8	nt	nt	Mdm2 MdmX conf=102.0*
C[C@@H]1COC(=O)[C@H](Cc2ccc(F)cc2)C/C=C\C[C@@H](CC(=O)N[C@H](CO)Cc2ccccc2)C(=O)N1	-8.5	-4.5	2.3	-3.5	-0.8	-1.9	nt	nt
FC(F)(F)c1cnc(NNC(=S)Nc2ccc(Cl)cc2)c(Cl)c1	36.8	-23.1	47.9*	31.3	49.6	43.8	52.4*	37.7
O=C(CCCN1C(=O)/C(=C/c2ccccc2)SC1=S)Nc1cccc(O)c1	78.0*	-8.8	72.7*	7.9	-8.6	8.2	nt	nt	Mdm2 MdmX conf=103.5*
Cc1nc2ccc(NC(=O)c3nn(CC(C)C)c(=O)c4ccccc34)cc2s1	-42.6	4.1	-46.6	-21.1	11.9	-12.7	nt	nt	Mdm2 MdmX conf=93.2*
Cc1ccccc1C(=O)N/N=C/c1ccc([N+](=O)[O-])s1	50.4*	1.4	76.3*	-6.8	93.6*	-3.6	89.7*	94.6*
O=C(OCc1ccccc1)N1C=CC2CC1c1c(Cl)cccc12 (configuration not stated)	20.6	-0.2	-3.3	0.0	-16.9	-2.2	nt	nt
CCCC(=O)N1CCC1(C)C(=O)Nc1ccc2c(c1)CCN2C(C)=O (configuration not stated)	-2.9	0.3	0.6	nt	nt	14.1	nt	nt
CCC(=O)OCCNc1cc(Sc2nc3ccccc3s2)c2nonc2c1[N+](=O)[O-]	98.7*	14.8	52.6*	33.6	59.4	-5.7	36.3	61.2*
Cc1ccc(S(=O)(=O)N2C[C@H]3C(=O)C[C@@H](c4ccccc4F)N(S(=O)(=O)c4ccc(C)cc4)[C@H]3C[C@H]2c2ccccc2)cc1	21.0	-8.2	10.1	nt	nt	-7.0	nt	nt
CCC(=O)OCCNc1cc(Sc2nc3ccccc3[nH]2)c2nonc2c1[N+](=O)[O-]	92.1*	-95.0*	86.4*	10.5	72.2*	81.6*	83.5*	83.8*
CCCc1nnc(NC(=O)c2nc(S(=O)(=O)Cc3cccc(C)c3)ncc2Cl)s1	109.3*	-89.7*	68.7*	9.4	78.0*	93.8*	22.2	106.1*
CC[C@@]1(O)C(=O)OCc2c1cc1n(c2=O)Cc2cc3c(N)cccc3nc2-1	72.2*	-23.2	27.1	83.2*	80.3*	75.5*	nt	nt	Mdm2 MdmX conf=100.5*
CCSc1nc(-c2ccccc2)nc(C(Cl)Cl)n1	102.1*	-14.9	70.9*	67.4*	96.1*	14.0	61.2*	105.0*
NC(=O)C1CC(=O)N(c2ccc(OCc3ccc(Cl)c(Cl)c3)cc2)C1 (configuration not stated)	-297.6	-1.0	-354.1	-32.7	nt	6.5	nt	nt
CC(=O)NC(CCS(C)(=O)=O)C(=O)Nc1c(C)cccc1C (configuration not stated)	7.2	2.5	10.1	2.9	-4.1	1.3	nt	nt
CCN1C(=O)c2ccccc2Sc2ccc(C(=O)NCCCN3CCCCC3)cc21	1.8	-8.7	13.2	-27.8	1.1	15.9	nt	nt
CC(=O)Nc1ccc(-c2ccnc3c2CC(C(=O)NCC2CC2)O3)cc1 (configuration not stated)	8.5	-19.4	9.1	nt	nt	3.9	nt	nt
O=C(c1ccco1)N1CCN(C(=O)c2ccc(CS(=O)c3ccc(Br)cc3)o2)CC1 (configuration not stated)	14.8	26.6	11.5	-7.8	nt	-17.5	nt	nt
COc1ccc(NS(=O)(=O)c2cccc(C(=O)N/N=C/c3c(F)c(F)c(F)c(F)c3F)c2)cc1	94.7*	-30.3	50.8*	2.0	6.3	8.2	36.0	80.2*
SMILES	Peg3 prom inh	KKLEB cytotox	HIF-2a block	LMP1 NFkB inh	MITF TRPM1 inh	CF NFkB inh	HIF-2a inh conf	HIF-1a counter	others
O=C(CN(Cc1ccccc1)C(=O)CCl)c1cccc(Br)c1	10.9	-67.2*	30.7	-4.3	23.1	61.3*	nt	nt	Mdm2 MdmX conf=103.0*
N#Cc1cccc(C=C(C(=O)c2ccccc2)c2ccccc2)c1	nt	nt	40.8*	nt	nt	nt	8.7	5.8
CCOC(=O)CNC(=O)CSc1ncnc2c1cnn2-c1ccccc1	18.7	0.6	41.1*	-3.3	-0.1	10.8	29.7	-7.4
C=CCn1c(SCC(=O)c2[nH]c(C)c(C(=O)OCC)c2C)nc2scc(-c3ccccc3)c2c1=O	-2.8	-8.7	13.3	-6.9	38.0	16.2	nt	nt
CCCc1nc2ccc(C(=O)OC)cn2c1Cc1ccc(C)cc1	-47.2	-15.3	-83.3	nt	nt	-17.4	nt	nt
O=C(Cn1ncc(Cl)c(Cl)c1=O)N1CCN(S(=O)(=O)c2ccc3ccccc3c2)CC1	105.6*	-68.1*	94.5*	13.6	89.1*	81.8*	96.0*	105.3*	Mdm2 MdmX conf=101.7*
O=C(NCc1ccccn1)[C@@H]1CCCN1C(=O)[C@@H]1CCCN1	nt	nt	-1.1	nt	nt	nt	nt	nt
CC(C)CC(=O)/C(=C\c1ccc(Cl)cc1Cl)n1cncn1	104.7*	-81.3*	94.4*	8.5	86.1*	86.1*	93.9*	107.2*
O=C(CCl)N=c1sccn1Cc1ccc(Cl)cc1Cl	23.8	-85.4*	16.7	-8.7	18.8	89.8*	nt	nt	Mdm2 MdmX conf=103.5*
Cc1cn([C@H]2C[C@H](O)[C@@H](CCC(=O)NCCc3ccc4ccccc4c3)O2)c(=O)[nH]c1=O	12.9	-6.8	8.4	nt	nt	-17.3	nt	nt
